Assay results as given in PubChem BioAssay AID1159580 (chemical genetic matrix, 2015).
Where “and” joins values, the source holds several entries; their conditions need not be identical. Equal entries are not always repeated. The campaign covered roughly 5,500 compounds. About 2,000 (36%) were called active. Roughly 18% stayed inconclusive and do not appear here. Cut-off read from the data, not from the text of the source: active = normalized growth mostly below about 0.91 (no sharp cut-off); inconclusive = no clear call, values can overlap the other calls; inactive = mostly above about 0.92. This is one part of the list.

Test: chemical genetic growth profiling, strain panel (AID 1159580);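 note: tested at 20 µM; growth read once vehicle control cultures reached saturation at 30 °C; 1 = growth at the plate median or of vehicle wells; lower values mean less growth of the strain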
Details: S. cerevisiae deletion strains, growth OD
[1] = locus YAL013W, strain DEP1, hits give low values
[2] = locus YBR229C, strain ROT2, hits give low values
[3] = locus YDL101C, strain DUN1, hits give low values
[4] = locus YDR150W, strain NUM1, hits give low values
[5] = locus YEL061C, strain CIN8, hits give low values
[6] = locus YHR030C, strain SLT2, hits give low values
[7] = locus YJL187C, strain SWE1, hits give low values
[8] = locus YJR043C, strain POL32, hits give low values
[9] = locus YJR075W, strain HOC1, hits give low values
[10] = locus YLR039C, strain RIC1, hits give low values
[11] = locus YLR262C, strain YPT6, hits give low values
[12] = locus YMR263W, strain SAP30, hits give low values

Measured: normalized growth

Cc1ccc2c(c1)N(CCO)C(C)(C)CC2C (centres undefined)
inactive: [1] 1 | [2] 0.997 | [3] 0.97 | [4] 0.909 | [5] 1.03 | locus YGR078C, strain PAC10, hits give low values 0.986 | [6] 0.982 | locus YHR087W, strain rtc3, hits give low values 0.961 | [7] 1 | [8] 0.98 | [9] 0.975 | [10] 0.969 | locus YLR058C, strain SHM2 (second series), hits give low values 0.988 | locus YLR085C, strain ARP6, hits give low values 1.03 | [11] 0.955 | locus YML094W, strain GIM5, hits give low values 0.993 | locus YMR219W, strain ESC1, hits give low values 0.987 | [12] 0.997 | locus YNL153C, strain GIM3, hits give low values 1 | locus YNL298W, strain CLA4 (second series), hits give low values 1.04 | locus YNL322C, strain KRE1, hits give low values 1 | locus YNR030W, strain Alg12, hits give low values 0.986 | locus YOL006C, strain TOP1, hits give low values 1.02 | locus YPL055C, strain LGE1, hits give low values 0.962 | locus YPL241C, strain CIN2, hits give low values 0.998 | locus YPR135W, strain CTF4, hits give low values 0.953

COc1cc(OC)c(OC)cc1C=O
inactive: [1] 0.991 | locus YAL021C, strain ccr4, hits give low values 1.01 | locus YAL026C, strain drs2, hits give low values 1 | locus YAL030W, strain snc1, hits give low values 0.998 | locus YBL061C, strain skt5, hits give low values 0.991 | locus YBR009C, strain hhf1, hits give low values 0.993 | locus YBR021W, strain FUR4, hits give low values 1.03 | locus YBR023C, strain chs3, hits give low values 0.991 | locus YBR171W, strain sec66, hits give low values 0.991 | [2] 1.01 | locus YBR231C, strain swc5, hits give low values 0.998 | locus YBR279W, strain paf1, hits give low values 0.997 | locus YCL011C, strain gbp2, hits give low values 1 | locus YCL016C, strain dcc1, hits give low values 0.995 | locus YCL029C, strain bik1, hits give low values 0.972 | locus YCL061C, strain MRC1, hits give low values 0.996 | locus YCL069W, strain vba3, hits give low values 0.999 | locus YCR088W, strain abp1, hits give low values 0.999 | locus YDL005C, strain med2, hits give low values 0.985 | locus YDL035C, strain GPR1, hits give low values 1.01 | locus YDL040C, strain nat1, hits give low values 0.998 | locus YDL074C, strain BRE1, hits give low values 1 | [3] 1.02 | locus YDL185W, strain tfp1, hits give low values 0.94 | locus YDL192W, strain arf1, hits give low values 0.997 | locus YDR001C, strain nth1, hits give low values 0.999 | locus YDR069C, strain doa4, hits give low values 0.991 | locus YDR101C, strain arx1, hits give low values 0.989 | locus YDR137W, strain rgp1, hits give low values 0.973 | [4] 0.991 | locus YDR159W, strain sac3, hits give low values 1 | locus YDR162C, strain NBP2, hits give low values 1.06 | locus YDR195W, strain ref2 1.01 | locus YDR297W, strain sur2, hits give low values 0.989 | locus YDR318W, strain mcm21, hits give low values 0.994 | locus YDR334W, strain swr1, hits give low values 0.987 | locus YDR335W, strain msn5, hits give low values 1 | locus YDR388W, hits give low values 0.988 | locus YDR392W, strain spt3, hits give low values 0.999 | locus YDR502C, strain sam2, hits give low values 0.995 | locus YEL003W, strain gim4, hits give low values 0.999 | locus YEL037C, strain rad23, hits give low values 1 | locus YEL061C, strain CIN8 (second series), hits give low values 1 | [5] 1.01 | locus YER015W, strain faa2, hits give low values 0.997 | locus YER016W, strain bim1, hits give low values 0.994 | locus YER110C, hits give low values 0.968 | locus YER111C, strain swi4, hits give low values 1 | locus YER155C, strain BEM2 (second series), hits give low values 1 | locus YER155C, strain BEM2, hits give low values 0.991 | locus YER167W, strain BCK2, hits give low values 1.02 | locus YFR010W, strain ubp6, hits give low values 0.999 | locus YGL078C, strain dbp3, hits give low values 0.986 | locus YGL086W, strain mad1, hits give low values 0.984 | locus YGL167C, strain pmr1, hits give low values 1 | locus YGL173C, strain kem1, hits give low values 0.997 | locus YGL227W, strain vid30, hits give low values 0.992 | locus YGL240W, strain doc1, hits give low values 1.02 | locus YGL248W, strain PDE1, hits give low values 1.06 | locus YGL253W, strain hxk2, hits give low values 0.992 | locus YGR135W, strain pre9, hits give low values 1.03 | locus YGR252W, strain gcn5, hits give low values 1.08 | locus YHR013C, strain ard1, hits give low values 1.02 | locus YHR027C, strain rpn1, hits give low values 0.994 | [6] 0.994 and 0.979 | locus YHR079C, strain IRE1 (second series), hits give low values 0.987 | locus YHR079C, strain IRE1, hits give low values 0.996 | locus YHR094C, strain hxt1, hits give low values 1 | locus YHR129C, strain ARP1, hits give low values 1.02 | locus YHR142W, strain chs7, hits give low values 0.998 | locus YHR200W, strain rpn10, hits give low values 0.978 | locus YIL066C, strain RNR3, hits give low values 1.04 | locus YIL073C, strain SPO22, hits give low values 0.955 | locus YIL125W, strain kgd1, hits give low values 0.998 | locus YIR030C, strain dcg1, hits give low values 0.99 | locus YJL092W, strain hpr5, hits give low values 0.995 | locus YJL095W, strain BCK1 (second series), hits give low values 0.99 | locus YJL095W, strain BCK1, hits give low values 1.09 and 0.989 | locus YJL115W, strain asf1, hits give low values 1 | locus YJL129C, strain trk1, hits give low values 1 | locus YJL134W, strain LCB3, hits give low values 0.987 | locus YJL154C, strain vps35, hits give low values 0.995 | locus YJL164C, strain tpk1, hits give low values 1 | locus YJL166W, strain qcr8, hits give low values 1.01 | locus YJL168C, strain set2, hits give low values 0.991 | locus YJL187C, strain SWE1 (second series), hits give low values 1.04 | [7] 0.991 | [8] 0.986 | locus YJR066W, strain TOR1, hits give low values 0.916 | [9] 1.01 | locus YKL009W, strain mrt4, hits give low values 0.972 | locus YKL068W, hits give low values 0.985 | locus YKL085W, strain MDH1 (second series), hits give low values 0.988 | locus YKL085W, strain MDH1, hits give low values 0.988 | locus YKL160W, strain elf1, hits give low values 1 | locus YKR001C, strain vps1, hits give low values 1.02 | locus YKR026C, strain gcn3, hits give low values 0.994 | locus YKR091W, strain srl3, hits give low values 0.997 | locus YLL001W, strain dnm1, hits give low values 1.01 | locus YLL026W, hits give low values 0.99 | locus YLL041C, strain sdh2, hits give low values 0.996 | locus YLR027C, strain aat2, hits give low values 1.01 | [10] 0.989 | locus YLR058C, strain SHM2, hits give low values 1.03 | locus YLR102C, strain apc9, hits give low values 0.971 | locus YLR113W, strain HOG1, hits give low values 1.01 | locus YLR221C, strain rsa3, hits give low values 0.992 | locus YLR258W, strain gsy2, hits give low values 1 | locus YLR262C, strain YPT6 (second series), hits give low values 0.985 | [11] 1.02 | locus YLR268W, strain sec22, hits give low values 0.97 | locus YLR320W, strain mms22, hits give low values 0.995 | locus YLR330W, strain CHS5, hits give low values 1.01 | locus YLR342W, strain FKS1 (second series), hits give low values 1.05 | locus YLR342W, strain FKS1, hits give low values 0.997 | locus YLR357W, strain rsc2, hits give low values 0.957 | locus YLR370C, strain arc18, hits give low values 0.997 | locus YLR371W, strain rom2, hits give low values 0.993 | locus YLR384C, strain iki3, hits give low values 1.01 | locus YLR418C, strain cdc73, hits give low values 1.02 | locus YML016C, strain PPZ1, hits give low values 1.01 | locus YML032C, strain rad52, hits give low values 1.04 | locus YML120C, strain ndi1, hits give low values 0.999 | locus YML124C, strain tub3, hits give low values 0.984 | locus YMR058W, strain fet3, hits give low values 1 | locus YMR078C, strain ctf18, hits give low values 0.982 | locus YMR125W, strain sto1, hits give low values 0.991 | locus YMR129W, hits give low values 0.989 | locus YMR205C, strain PFK2, hits give low values 1 | locus YMR223W, strain ubp8, hits give low values 1 | locus YMR231W, strain pep5, hits give low values 0.989 | [12] 1.01 | locus YMR307W, strain GAS1, hits give low values 1.09 | locus YNL067W, strain RPL9B, hits give low values 1.04 | locus YNL071W, strain lat1, hits give low values 1 | locus YNL183C, strain NPR1, hits give low values 0.946 | locus YNL209W, strain ssb2, hits give low values 0.996 | locus YNL233W, strain BNI4, hits give low values 1.06 | locus YNL248C, strain rpa49, hits give low values 1 | locus YNL250W, strain rad50, hits give low values 0.964 | locus YNL271C, strain bni1, hits give low values 0.982 | locus YNL298W, strain CLA4, hits give low values 0.987 | locus YNL307C, strain MCK1, hits give low values 0.999 | locus YNL322C, strain KRE1 (second series), hits give low values 1 | locus YNR049C, strain mso1, hits give low values 0.992 | locus YNR052C, strain pop2, hits give low values 0.995 | locus YOL012C, strain htz1 2.03 | locus YOL147C, strain pex11, hits give low values 1 | locus YOR001W, strain rrp6, hits give low values 0.998 | locus YOR061W, strain CKA2, hits give low values 1.01 | locus YOR069W, strain VPS5, hits give low values 0.989 | locus YOR070C, strain gyp1, hits give low values 0.979 | locus YOR080W, strain dia2, hits give low values 0.987 | locus YOR083W, strain WHI5, hits give low values 1 | locus YOR106W, strain vam3, hits give low values 1.01 | locus YOR136W, strain idh2, hits give low values 0.981 | locus YOR144C, strain elg1, hits give low values 1 | locus YOR184W, strain ser1, hits give low values 0.993 | locus YOR231W, strain MKK1, hits give low values 1 | locus YOR265W, strain rbl2, hits give low values 0.993 | locus YOR270C, strain vph1, hits give low values 1.01 | locus YOR290C, strain snf2, hits give low values 1 | locus YOR316C, strain cot1, hits give low values 0.99 | locus YPL051W, strain arl3, hits give low values 0.992 | locus YPL078C, strain atp4, hits give low values 1 | locus YPL106C, strain sse1, hits give low values 0.958 | locus YPL240C, strain hsp82, hits give low values 0.992 | locus YPL256C, strain CLN2, hits give low values 0.976 | locus YPR119W, strain clb2, hits give low values 0.974 | locus YPR141C, strain kar3, hits give low values 0.975 | locus YPR163C, strain tif3, hits give low values 0.981 | locus YPR167C, strain met16, hits give low values 0.971 | strain wtn01, hits give low values 0.978
